PubChem BioAssay AID1159580 (chemical genetic matrix, 2015)
In all, about 5,500 compounds went through this assay and about 2,000 (36%) were called active. Inconclusive results (about 18%) are left out. No stated cut-off is given here; in the data, active means normalized growth mostly below about 0.91 (no sharp cut-off); inconclusive means no clear call, values can overlap the other calls; inactive means mostly above about 0.92. The list shows a part of the results.

Assay: chemical genetic growth profiling, strain panel (AID 1159580);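 further: tested at 20 µM; growth read once vehicle control cultures reached saturation at 30 °C; 1 = growth at the plate median or of vehicle wells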
Conditions: S. cerevisiae deletion strains, growth OD
[1] = locus YAL013W, strain DEP1, stronger effect = lower value
[2] = locus YAL040C, strain CLN3, stronger effect = lower value
[3] = locus YER002W, strain NOP16, stronger effect = lower value
[4] = locus YGR078C, strain PAC10, stronger effect = lower value
[5] = locus YNL175C, strain NOP13, stronger effect = lower value
[6] = locus YNL197C, strain WHI3, stronger effect = lower value
[7] = locus YNL224C, strain SQS1, stronger effect = lower value
[8] = locus YNL322C, strain KRE1, stronger effect = lower value
[9] = locus YOR083W, strain WHI5 (second series), stronger effect = lower value

Measured: normalized growth

CC(C)(CO)Cc1cc(C(C)(C)C)c(O)c(C(C)(C)C)c1
inactive: [1] 0.972 | [2] 0.927 | locus YCL061C, strain MRC1 (second series), stronger effect = lower value 0.975 | locus YDR363W, strain ESC2, stronger effect = lower value 1.02 | [3] 0.968 | [4] 0.978 | locus YGR229C, strain SMI1, stronger effect = lower value 0.898 | [5] 0.954 | [6] 0.959 | [7] 0.962 | [8] 0.975 | [9] 0.951

CC(C)(C=O)Cc1cc(C(C)(C)C)c(O)c(C(C)(C)C)c1
inactive: [1] 1.02 | [2] 0.968 | [3] 0.98 | [4] 1 | locus YMR307W, strain GAS1, stronger effect = lower value 1.02 | locus YNL128W, strain TEP1, stronger effect = lower value 1.02 | [5] 1.02 | [6] 0.989 | [7] 1 | [8] 0.994 | [9] 1.01 | locus YPL055C, strain LGE1, stronger effect = lower value 1.01
